# Source: paper PMC7862700, “An all-to-all approach to the identification of sequence-specific readers for epigenetic DNA modifications on cytosine”
# Columns and labels:
# Test in all cases: DAPPL (digital affinity profiling via proximity ligation, sequencing); 10 mM Tris-HCl pH 7.5, 50 mM NaCl, 1 mM DTT, 4% glycerol, room temperature, 30 min; GST-TFs on glutathione beads, 16-mer random dsDNA library, 0.1% formaldehyde crosslink after washing; high values mean tight binding
# [1] = biological target: T1, FEV (Homo sapiens, UniProt Q99581 1-238); conditions: protein: recombinant; tags: N-terminal GST; dsDNA, one strand shown
# T1 sequence: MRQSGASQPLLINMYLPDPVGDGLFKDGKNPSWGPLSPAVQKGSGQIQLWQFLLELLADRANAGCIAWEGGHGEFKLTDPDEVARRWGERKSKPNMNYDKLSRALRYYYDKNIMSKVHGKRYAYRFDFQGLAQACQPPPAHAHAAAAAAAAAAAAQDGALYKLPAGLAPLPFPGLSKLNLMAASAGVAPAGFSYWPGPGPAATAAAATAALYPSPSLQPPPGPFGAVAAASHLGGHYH
# Outline: (§1)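 Binding signal is given per hexamer as its read frequency for a factor divided by its frequency in the tag-only sample. GST-fused human transcription factors were expressed in yeast, captured on glutathione beads, barcoded with DNA and pooled with that sample, then incubated with 200 nmole of a 16-mer random double-stranded DNA library in Tris/NaCl/DTT/glycerol buffer for 30 min at room temperature. The pools were then washed, crosslinked, proximity-ligated, amplified by PCR and sequenced on an Illumina NextSeq500.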
# [2] = biological target: ETV5 (Homo sapiens, UniProt P41161 1-510); conditions: protein: recombinant; tags: N-terminal GST; dsDNA, one strand shown
# Chain of ETV5 (P41161 whole entry): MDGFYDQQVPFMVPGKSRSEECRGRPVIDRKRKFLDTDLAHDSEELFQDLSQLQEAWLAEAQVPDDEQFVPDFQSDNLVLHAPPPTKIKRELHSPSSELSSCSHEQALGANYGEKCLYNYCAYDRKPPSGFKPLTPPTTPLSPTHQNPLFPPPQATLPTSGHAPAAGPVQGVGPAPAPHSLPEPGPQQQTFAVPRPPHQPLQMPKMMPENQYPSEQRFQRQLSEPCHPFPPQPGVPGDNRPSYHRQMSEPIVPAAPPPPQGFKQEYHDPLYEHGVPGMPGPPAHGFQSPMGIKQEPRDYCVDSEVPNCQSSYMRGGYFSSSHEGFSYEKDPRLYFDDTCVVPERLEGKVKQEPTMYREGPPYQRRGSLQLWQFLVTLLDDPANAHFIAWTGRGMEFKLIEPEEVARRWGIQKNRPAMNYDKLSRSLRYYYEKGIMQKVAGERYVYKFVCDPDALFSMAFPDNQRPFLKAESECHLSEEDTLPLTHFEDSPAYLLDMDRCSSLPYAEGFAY
# Outline: as §1
# [3] = biological target: HSF1 (Homo sapiens, UniProt Q00613 1-529); conditions: protein: recombinant; tags: N-terminal GST; chain copies: 3; dsDNA, one strand shown
# Chain of HSF1 (Q00613 whole entry): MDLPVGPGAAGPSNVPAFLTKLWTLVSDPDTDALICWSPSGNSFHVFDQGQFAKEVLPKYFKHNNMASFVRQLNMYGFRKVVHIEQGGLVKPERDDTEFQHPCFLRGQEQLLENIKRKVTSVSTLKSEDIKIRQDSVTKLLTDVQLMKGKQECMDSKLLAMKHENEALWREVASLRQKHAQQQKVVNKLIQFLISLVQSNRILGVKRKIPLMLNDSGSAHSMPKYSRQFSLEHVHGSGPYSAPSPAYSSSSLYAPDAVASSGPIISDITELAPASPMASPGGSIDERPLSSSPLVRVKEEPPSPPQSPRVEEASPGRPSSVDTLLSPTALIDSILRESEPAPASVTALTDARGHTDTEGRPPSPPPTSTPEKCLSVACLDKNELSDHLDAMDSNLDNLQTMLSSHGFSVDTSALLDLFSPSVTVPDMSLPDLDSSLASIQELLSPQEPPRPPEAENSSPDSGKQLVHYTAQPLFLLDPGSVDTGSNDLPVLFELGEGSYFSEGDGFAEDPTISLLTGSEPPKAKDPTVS
# Outline: as §1
# [4] = biological target: T2, SPIC (Homo sapiens, UniProt Q8N5J4 1-248); conditions: protein: recombinant; tags: N-terminal GST; dsDNA, one strand shown
# T2 sequence: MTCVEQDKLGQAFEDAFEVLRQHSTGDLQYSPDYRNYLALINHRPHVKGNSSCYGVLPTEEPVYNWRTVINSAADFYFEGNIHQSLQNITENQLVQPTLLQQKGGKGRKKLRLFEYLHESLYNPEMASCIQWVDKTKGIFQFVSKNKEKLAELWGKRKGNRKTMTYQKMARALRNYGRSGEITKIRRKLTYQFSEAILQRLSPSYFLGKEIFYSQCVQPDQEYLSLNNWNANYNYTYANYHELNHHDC
# Outline: as §1
# [5] = biological target: ELF4 (Homo sapiens, UniProt Q99607 1-663); conditions: protein: recombinant; tags: N-terminal GST; dsDNA, one strand shown
# Chain of ELF4 (Q99607 whole entry): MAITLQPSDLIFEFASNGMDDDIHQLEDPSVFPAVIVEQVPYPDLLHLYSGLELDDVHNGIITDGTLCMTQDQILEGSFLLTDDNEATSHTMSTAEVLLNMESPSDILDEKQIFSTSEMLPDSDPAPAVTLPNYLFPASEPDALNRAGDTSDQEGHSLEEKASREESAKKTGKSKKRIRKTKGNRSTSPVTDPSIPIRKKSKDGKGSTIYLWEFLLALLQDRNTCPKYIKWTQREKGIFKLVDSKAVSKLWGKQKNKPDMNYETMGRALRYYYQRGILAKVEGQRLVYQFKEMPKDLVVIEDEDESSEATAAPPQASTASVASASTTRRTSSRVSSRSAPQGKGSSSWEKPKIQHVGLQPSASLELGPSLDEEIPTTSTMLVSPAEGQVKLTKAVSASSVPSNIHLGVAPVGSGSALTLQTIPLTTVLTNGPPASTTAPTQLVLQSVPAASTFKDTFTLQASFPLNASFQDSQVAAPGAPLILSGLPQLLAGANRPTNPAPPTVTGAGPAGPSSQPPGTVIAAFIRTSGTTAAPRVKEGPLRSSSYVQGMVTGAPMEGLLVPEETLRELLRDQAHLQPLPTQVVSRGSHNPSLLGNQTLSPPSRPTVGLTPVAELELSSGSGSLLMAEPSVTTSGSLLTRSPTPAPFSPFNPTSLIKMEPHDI
# Outline: as §1
# [6] = biological target: T3, ELK4 (Homo sapiens, UniProt P28324-2 1-405); conditions: protein: recombinant; tags: N-terminal GST; dsDNA, one strand shown
# T3 sequence: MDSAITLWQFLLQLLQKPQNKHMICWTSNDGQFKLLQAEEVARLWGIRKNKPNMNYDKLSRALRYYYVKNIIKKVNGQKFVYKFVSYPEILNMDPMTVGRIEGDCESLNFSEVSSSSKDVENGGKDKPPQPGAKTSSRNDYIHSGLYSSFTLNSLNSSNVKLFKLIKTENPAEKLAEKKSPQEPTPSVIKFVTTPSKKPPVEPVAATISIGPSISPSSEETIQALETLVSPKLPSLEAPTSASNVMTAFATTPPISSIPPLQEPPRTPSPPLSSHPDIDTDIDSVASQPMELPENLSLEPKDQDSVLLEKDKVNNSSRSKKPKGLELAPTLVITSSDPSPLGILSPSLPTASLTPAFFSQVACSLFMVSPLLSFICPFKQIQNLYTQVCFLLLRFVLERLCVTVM
# Outline: as §1
# [7] = biological target: T4, ETV2 (Homo sapiens, UniProt O00321 1-342); conditions: protein: recombinant; tags: N-terminal GST; dsDNA, one strand shown
# T4 sequence: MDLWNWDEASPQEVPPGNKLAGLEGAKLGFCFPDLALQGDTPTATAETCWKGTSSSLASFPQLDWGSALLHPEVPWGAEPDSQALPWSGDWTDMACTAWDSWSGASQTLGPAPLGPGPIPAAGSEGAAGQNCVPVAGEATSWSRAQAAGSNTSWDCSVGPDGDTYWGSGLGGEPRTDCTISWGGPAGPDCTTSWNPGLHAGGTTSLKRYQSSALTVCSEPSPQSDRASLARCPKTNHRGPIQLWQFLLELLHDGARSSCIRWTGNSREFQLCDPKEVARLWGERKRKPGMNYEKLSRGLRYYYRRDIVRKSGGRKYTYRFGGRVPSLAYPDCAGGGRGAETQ
# Outline: as §1
# [8] = biological target: T5, ELF3 (Homo sapiens, UniProt P78545 1-371); conditions: protein: recombinant; tags: N-terminal GST; dsDNA, one strand shown
# T5 sequence: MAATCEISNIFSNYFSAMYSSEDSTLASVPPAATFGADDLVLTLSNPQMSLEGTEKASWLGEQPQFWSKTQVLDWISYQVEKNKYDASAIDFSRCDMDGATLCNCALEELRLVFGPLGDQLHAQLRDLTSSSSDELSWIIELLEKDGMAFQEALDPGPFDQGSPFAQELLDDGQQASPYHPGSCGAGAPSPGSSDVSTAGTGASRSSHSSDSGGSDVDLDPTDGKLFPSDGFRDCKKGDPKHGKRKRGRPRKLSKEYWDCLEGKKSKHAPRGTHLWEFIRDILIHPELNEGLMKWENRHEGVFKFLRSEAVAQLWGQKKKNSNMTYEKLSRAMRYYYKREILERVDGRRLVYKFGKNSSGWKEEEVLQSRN
# Outline: as §1
# [9] = biological target: CRX (Homo sapiens, UniProt O43186 1-299); conditions: protein: recombinant; tags: N-terminal GST; dsDNA, one strand shown
# Chain of CRX (O43186 whole entry): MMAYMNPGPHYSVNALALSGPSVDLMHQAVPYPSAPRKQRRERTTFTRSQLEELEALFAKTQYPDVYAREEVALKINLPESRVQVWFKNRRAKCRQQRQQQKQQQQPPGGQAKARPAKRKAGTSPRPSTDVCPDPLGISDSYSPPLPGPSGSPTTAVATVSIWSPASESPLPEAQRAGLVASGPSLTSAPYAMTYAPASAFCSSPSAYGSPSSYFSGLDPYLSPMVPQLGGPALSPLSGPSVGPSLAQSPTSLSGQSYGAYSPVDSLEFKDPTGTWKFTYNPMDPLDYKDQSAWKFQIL
# Outline: as §1
# [10] = biological target: ETV1 (Homo sapiens, UniProt P50549 1-477); conditions: protein: recombinant; tags: N-terminal GST; dsDNA, one strand shown
# Chain of ETV1 (P50549 whole entry): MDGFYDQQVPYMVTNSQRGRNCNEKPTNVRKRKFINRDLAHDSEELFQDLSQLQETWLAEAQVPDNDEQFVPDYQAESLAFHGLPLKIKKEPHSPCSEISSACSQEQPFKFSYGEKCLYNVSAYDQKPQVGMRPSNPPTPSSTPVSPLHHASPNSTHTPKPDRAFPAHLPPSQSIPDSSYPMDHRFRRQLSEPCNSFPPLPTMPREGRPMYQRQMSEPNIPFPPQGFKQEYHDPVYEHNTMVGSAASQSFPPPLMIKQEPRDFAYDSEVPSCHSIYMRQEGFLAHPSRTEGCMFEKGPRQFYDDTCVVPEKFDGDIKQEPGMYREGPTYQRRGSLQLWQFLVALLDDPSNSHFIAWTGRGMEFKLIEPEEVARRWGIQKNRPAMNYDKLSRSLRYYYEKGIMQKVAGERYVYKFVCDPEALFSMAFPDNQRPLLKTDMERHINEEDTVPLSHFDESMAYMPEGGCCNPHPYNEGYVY
# Outline: as §1
# [11] = biological target: T6, ERF (Homo sapiens, UniProt P50548 1-548); conditions: protein: recombinant; tags: N-terminal GST; dsDNA, one strand shown
# T6 sequence: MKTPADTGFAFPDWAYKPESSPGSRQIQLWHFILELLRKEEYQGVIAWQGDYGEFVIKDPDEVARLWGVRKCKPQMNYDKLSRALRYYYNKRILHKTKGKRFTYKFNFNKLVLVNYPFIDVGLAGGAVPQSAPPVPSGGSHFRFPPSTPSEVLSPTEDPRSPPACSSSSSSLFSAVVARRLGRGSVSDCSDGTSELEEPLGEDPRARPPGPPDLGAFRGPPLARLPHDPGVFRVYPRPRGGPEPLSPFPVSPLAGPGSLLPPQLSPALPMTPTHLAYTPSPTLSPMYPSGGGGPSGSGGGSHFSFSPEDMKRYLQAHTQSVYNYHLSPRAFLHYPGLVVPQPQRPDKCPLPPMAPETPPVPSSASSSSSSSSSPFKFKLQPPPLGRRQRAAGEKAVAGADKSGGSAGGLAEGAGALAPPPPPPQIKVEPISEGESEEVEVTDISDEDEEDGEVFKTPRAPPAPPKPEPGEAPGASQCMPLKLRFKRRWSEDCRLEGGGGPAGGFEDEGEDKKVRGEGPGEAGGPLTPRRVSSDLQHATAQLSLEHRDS
# Outline: as §1
# [12] = biological target: T7, ETV3L (Homo sapiens, UniProt Q6ZN32 1-361); conditions: protein: recombinant; tags: N-terminal GST; dsDNA, one strand shown
# T7 sequence: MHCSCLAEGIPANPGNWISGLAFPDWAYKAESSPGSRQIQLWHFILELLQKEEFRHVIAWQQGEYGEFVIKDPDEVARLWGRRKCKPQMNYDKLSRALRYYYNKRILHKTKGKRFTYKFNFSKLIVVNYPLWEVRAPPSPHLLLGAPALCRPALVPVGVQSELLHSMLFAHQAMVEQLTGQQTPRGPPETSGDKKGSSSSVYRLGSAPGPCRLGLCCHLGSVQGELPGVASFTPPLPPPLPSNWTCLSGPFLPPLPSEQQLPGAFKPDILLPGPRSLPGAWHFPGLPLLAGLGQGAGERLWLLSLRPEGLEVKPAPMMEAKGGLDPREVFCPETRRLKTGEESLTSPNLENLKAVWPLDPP
# Outline: as §1
# [13] = biological target: T8, ETS2 (Homo sapiens, UniProt P15036 1-469); conditions: protein: recombinant; tags: N-terminal GST; dsDNA, one strand shown
# T8 sequence: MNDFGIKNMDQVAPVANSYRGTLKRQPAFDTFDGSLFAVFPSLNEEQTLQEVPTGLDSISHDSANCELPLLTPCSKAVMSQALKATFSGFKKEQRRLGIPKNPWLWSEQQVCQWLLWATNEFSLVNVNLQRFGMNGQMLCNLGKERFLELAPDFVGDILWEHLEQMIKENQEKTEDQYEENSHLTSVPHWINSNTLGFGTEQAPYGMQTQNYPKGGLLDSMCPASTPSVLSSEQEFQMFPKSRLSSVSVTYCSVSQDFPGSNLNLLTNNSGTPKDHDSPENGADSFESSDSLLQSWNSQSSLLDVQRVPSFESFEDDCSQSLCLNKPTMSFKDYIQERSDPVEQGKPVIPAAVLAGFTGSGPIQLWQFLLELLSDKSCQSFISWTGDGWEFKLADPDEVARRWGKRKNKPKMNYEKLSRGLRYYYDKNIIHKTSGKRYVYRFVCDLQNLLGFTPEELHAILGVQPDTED
# Outline: as §1
# [14] = biological target: T9, SPDEF (Homo sapiens, UniProt O95238 1-335); conditions: protein: recombinant; tags: N-terminal GST; dsDNA, one strand shown
# T9 sequence: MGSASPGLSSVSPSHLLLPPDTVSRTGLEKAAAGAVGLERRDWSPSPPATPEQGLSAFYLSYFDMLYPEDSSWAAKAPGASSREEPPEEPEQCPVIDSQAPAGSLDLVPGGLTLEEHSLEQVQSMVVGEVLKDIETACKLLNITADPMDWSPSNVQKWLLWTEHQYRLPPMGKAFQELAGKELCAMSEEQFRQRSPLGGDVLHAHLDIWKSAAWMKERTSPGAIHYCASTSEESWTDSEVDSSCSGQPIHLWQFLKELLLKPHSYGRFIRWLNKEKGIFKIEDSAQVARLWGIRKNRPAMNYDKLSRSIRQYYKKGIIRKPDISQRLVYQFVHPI
# Outline: as §1
# [15] = biological target: T10, ETV7 (Homo sapiens, UniProt Q9Y603 1-341); conditions: protein: recombinant; tags: N-terminal GST; dsDNA, one strand shown
# T10 sequence: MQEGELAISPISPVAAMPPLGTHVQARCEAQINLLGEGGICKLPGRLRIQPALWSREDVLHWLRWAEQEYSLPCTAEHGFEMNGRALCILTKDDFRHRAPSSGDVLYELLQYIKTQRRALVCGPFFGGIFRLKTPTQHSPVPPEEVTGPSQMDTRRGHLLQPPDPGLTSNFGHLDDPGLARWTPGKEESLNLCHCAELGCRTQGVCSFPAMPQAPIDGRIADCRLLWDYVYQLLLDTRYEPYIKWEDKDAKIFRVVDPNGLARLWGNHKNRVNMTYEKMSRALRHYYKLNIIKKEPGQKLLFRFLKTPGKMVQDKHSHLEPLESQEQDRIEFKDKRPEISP
# Outline: as §1
# [16] = biological target: T11, ELF5 (Homo sapiens, UniProt Q9UKW6-2 1-255); conditions: protein: recombinant; tags: N-terminal GST; dsDNA, one strand shown
# T11 sequence: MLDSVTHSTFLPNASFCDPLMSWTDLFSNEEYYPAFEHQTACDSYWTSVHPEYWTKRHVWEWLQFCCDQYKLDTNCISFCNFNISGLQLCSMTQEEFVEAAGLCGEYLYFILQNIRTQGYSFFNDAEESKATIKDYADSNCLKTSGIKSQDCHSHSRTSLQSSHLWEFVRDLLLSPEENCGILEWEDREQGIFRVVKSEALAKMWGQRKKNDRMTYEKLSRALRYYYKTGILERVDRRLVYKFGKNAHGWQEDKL
# Outline: as §1
# [17] = biological target: T12, ETV3 (Homo sapiens, UniProt P41162-2 1-143); conditions: protein: recombinant; tags: N-terminal GST; dsDNA, one strand shown
# T12 sequence: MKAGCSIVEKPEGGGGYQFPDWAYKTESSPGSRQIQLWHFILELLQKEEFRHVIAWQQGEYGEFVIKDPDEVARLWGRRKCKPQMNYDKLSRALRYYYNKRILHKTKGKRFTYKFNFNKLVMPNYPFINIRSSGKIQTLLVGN
# Outline: as §1
# [18] = biological target: ETV6 (Homo sapiens, UniProt P41212 1-452); conditions: protein: recombinant; tags: N-terminal GST; dsDNA, one strand shown
# Chain of ETV6 (P41212 whole entry): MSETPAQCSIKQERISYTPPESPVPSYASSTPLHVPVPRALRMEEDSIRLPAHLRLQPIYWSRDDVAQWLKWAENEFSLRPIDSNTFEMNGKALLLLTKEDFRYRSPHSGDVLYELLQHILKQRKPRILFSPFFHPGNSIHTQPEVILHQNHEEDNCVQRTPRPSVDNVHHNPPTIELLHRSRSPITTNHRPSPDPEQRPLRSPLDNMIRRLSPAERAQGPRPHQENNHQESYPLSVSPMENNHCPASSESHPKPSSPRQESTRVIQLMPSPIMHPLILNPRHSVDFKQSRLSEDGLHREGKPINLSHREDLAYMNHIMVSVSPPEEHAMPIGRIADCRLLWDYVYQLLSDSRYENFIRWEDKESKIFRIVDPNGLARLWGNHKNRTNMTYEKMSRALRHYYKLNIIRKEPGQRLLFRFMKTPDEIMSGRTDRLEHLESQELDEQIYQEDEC
# Outline: as §1
sequence,measurement,setting,value
ATGACT,binding signal,[1],"1.4 fold enrichment (6-mer frequency, TF over GST control)"
same,binding signal,[2],"1.43 fold enrichment (6-mer frequency, TF over GST control)"
same,binding signal,[3],"1.21 fold enrichment (6-mer frequency, TF over GST control)"
same,binding signal,[4],"1.47 fold enrichment (6-mer frequency, TF over GST control)"
same,binding signal,[5],"1.41 fold enrichment (6-mer frequency, TF over GST control)"
same,binding signal,[6],"1.39 fold enrichment (6-mer frequency, TF over GST control)"
same,binding signal,[7],"1.41 fold enrichment (6-mer frequency, TF over GST control)"
same,binding signal,[8],"1.46 fold enrichment (6-mer frequency, TF over GST control)"
same,binding signal,[9],"1.25 fold enrichment (6-mer frequency, TF over GST control)"
same,binding signal,[10],"1.36 fold enrichment (6-mer frequency, TF over GST control)"
same,binding signal,[11],"1.36 fold enrichment (6-mer frequency, TF over GST control)"
same,binding signal,[12],"1.47 fold enrichment (6-mer frequency, TF over GST control)"
same,binding signal,[13],"1.42 fold enrichment (6-mer frequency, TF over GST control)"
same,binding signal,[14],"1.29 fold enrichment (6-mer frequency, TF over GST control)"
same,binding signal,[15],"1.38 fold enrichment (6-mer frequency, TF over GST control)"
same,binding signal,[16],"1.32 fold enrichment (6-mer frequency, TF over GST control)"
same,binding signal,[17],"1.27 fold enrichment (6-mer frequency, TF over GST control)"
same,binding signal,[18],"1.3 fold enrichment (6-mer frequency, TF over GST control)"
